# The campaign covered roughly 420,000 compounds. About 50,000 (12%) were called active. Not shown: some 26% with an inconclusive outcome. Calls come from the whole dose curve; as a rule, active = well fitted inhibition curve with a large enough effect; inconclusive = small, poorly fitted or top-dose-only effect; inactive = flat fitted curve, though single readings scatter. The entries come from a sample that favours actives as a whole. Where a call stands in place of a potency, no number is given.
# Assay: qHTS for Inhibitors of human tyrosyl-DNA phosphodiesterase 1 (TDP1): qHTS in cells in presence of CPT; note: nearly all actives have a fitted effect of over 55% in size
# Conditions: chicken DT40 Tdp1-/-;hTDP1 cells + 20 nM CPT, ATP luminescence, 48 h; series mostly up to 46.2 µM
# From the text: Human tyrosyl-DNA phosphodiesterase 1 (TDP1) is a novel repair gene, and we propose to use it as a new target for anticancer drug development. TDP1 is not an essential protein, but under treatment with topoisomerase I poison (camptothecin: CPT), TDP1 works as a critical factor for cell survival. To directly identify novel TDP1 inhibitors active in a cellular environment, we have knocked-out the Tdp1 gene in chicken DT40 cells (Tdp1-/-) and generated a complemented counterpart cells that contains a stable transfection of the human TDP1 gene (Tdp1-/-;hTDP1 cells). For the primary screen, Tdp1-/-;hTDP1 cells will be exposed to small molecules in the presence or absence of CPT, and their growth kinetics will be evaluated after 48 hours by measuring ATP activity. […] The hit compounds will then be evaluated in the presence or absence of CPT using Tdp1-/- cells. […] In tertiary assays, biochemical gel-based assays will be used to assess whether the hit compounds specifically target TDP1. To this end, we have screened this cell line against the MLSMR in two primary screens. In one screen we add CPT and in the other we screen in the absence of CPT; this AID represents the screen where CPT was present. NIH Chemical Genomics Center [NCGC] NIH Molecular Libraries Probe Centers Network [MLPCN] MLPCN Grant: MH095538 Assay Submitter (PI): Yves Pommier, NCI
# DT40-hTDP1 cells with 20 nM Camptothecin (add 20 microL of 1 mM CPT stock in 1 L of cell culture medium) were dispensed at 400 cells/5microL/well in tissue culture treated 1536-well white wall/solid bottom assay plates (Greiner Bio-One North America, NC, U.S.A.) using a Multidrop Combi 8 channel dispenser (Thermo Fisher, Waltham, MA, USA). 23 nL compounds and controls were transferred using the pin tool (Kalypsys, San Diego, CA, USA) to the assay plates. The assay plates were then incubated at 37 masculineC for a minimum 48 hr. Three microL of Cell Titer Glo solution was added to the plates and incubated at RT in dark for 30 min. Luminescence was read using ViewLux (Perkin Elmer) with 1 sec exposure slow speed, high gain and 2x binning.
# Potency is the fitted concentration of half-maximal effect.
row,Compound,Potency
1,O=C(CSc1nc(O)c(Cc2ccccc2)c(=O)[nH]1)Nc1nc2c(s1)CCCC2,inactive
2,Cc1ccc(C(=O)NNC2=Nc3cc([N+](=O)[O-])ccc3OC2)cc1,inactive
3,O=S(=O)(NCCc1csc(-c2ccccc2)n1)c1cccnc1,inactive
4,COc1ccc(N(C(=O)c2snc(C(N)=O)c2N)C(C(=O)NC2CCCC2)c2ccco2)cc1OC (stereo not drawn),inactive
5,Cn1nnnc1SCc1cc(=O)[nH]c2ccccc12,inactive
6,Cn1c(=O)n(C)c2cc(S(=O)(=O)Nc3ccc(F)cc3)ccc21,16.4 µM (active)
7,NC(=O)CSc1nnc(-c2cccc(S(=O)(=O)N3CCOCC3)c2)o1,inactive
8,Cn1nc(-c2ccccc2)c(CO)c1Sc1ccccc1,inactive
9,O=S1(=O)CCC(NC(=S)SCc2ccccc2Br)C1 (stereo not drawn),8.2 µM (active)
10,O=C1c2ccccc2C(O)N1Cc1ccccc1 (stereo not drawn),inactive
11,COc1ccc(NC(=O)CCc2nnc3n(CC(C)C)c(=O)c4ccccc4n23)cc1OC,inactive
12,CCCOc1ccc(C2c3c(-c4ccccc4O)n[nH]c3C(=O)N2Cc2cccnc2)cc1 (stereo not drawn),23.1 µM (active)
13,CCOC(=O)N1CCN(S(=O)(=O)N2CCCC(C(=O)NCCCN3CCC(C)CC3)C2)CC1 (stereo not drawn),inactive
14,CS(=O)(=O)c1ccc2nc(NC(=O)CN3CCCCCC3)sc2c1,inactive
15,Clc1cc(-c2ccc(/C=N/n3cnnc3)o2)ccc1Br,inactive
16,O=C(NCCC1CCCCN1S(=O)(=O)c1cccs1)C(=O)Nc1ccc(F)cc1F (stereo not drawn),2.91 µM (active)
17,CCOc1ccc(C(=O)c2cn(Cc3ccc(F)cc3)c3ccc(F)cc3c2=O)cc1,18.4 µM (active)
18,CCn1cc(C(=O)OCC(=O)Nc2cc(C)cc(C)c2)c(=O)c2ccc(C)nc21,inactive
19,O=C(Cn1ncn2nc(-c3cccs3)cc2c1=O)NCc1cccc(Br)c1,inactive
20,COc1ccc(CNC(=O)C(C)NCc2ccccc2Cl)cc1 (stereo not drawn),inactive
21,COc1ccc(Cl)cc1NC(=O)CN(C)C(=O)c1ccc2n[nH]nc2c1,inactive
22,CC(=O)N1CCc2cc(Br)cc(S(=O)(=O)CCC(=O)NCCc3ccc(Cl)cc3)c21,inactive
23,CC(=O)CCC(=O)c1ccc2ccccc2c1,inactive
24,Cc1cc(C(=O)Cn2cnc3cc([N+](=O)[O-])ccc3c2=O)c(C)n1CC1CCCO1 (stereo not drawn),14.6 µM (active)
25,Cc1cc(-c2ccc(S(=O)(=O)N3CCc4ccccc4C3)s2)on1,inactive
26,O=c1cc(-c2ccccc2)nc(N2CCCCC2)[nH]1,inactive

row,Compound,Potency
1,Cc1ccc(-c2csc(N3CCN(c4cc5c(cc4Cl)nc(-c4ccncc4)n5CCOCCO)CC3)n2)cc1,16.4 µM (active)
2,O=C(O)CSc1c2c(nc3cc(C(=O)Nc4cccc(C(F)(F)F)c4)ccc13)CCCC2,inactive
3,Cc1cccc2c1cnn2C(=O)CCC(=O)NC1CCCCC1,inactive
4,CN(C)CCCNC(=O)c1cc(C(=O)Cc2ccc(Cl)cc2)c[nH]1,inactive
5,CCc1cc(=O)oc2c(C)c(OCC(=O)NCCN3CCOCC3)ccc12,23.1 µM (active)
6,CCCN1CCN(CCCNC(=O)Cn2nc(CC)n3c(cc4occc43)c2=O)CC1,inactive
7,N#Cc1ccc[n+](CC(=O)c2ccc(O)c(O)c2)c1,inactive
8,CC(=O)Oc1ccc2c(=O)oc(-c3ccc([N+](=O)[O-])cc3)nc2c1,inactive
9,Cc1ccc(-n2nnnc2CNC(=O)c2ccccc2C)cc1C,inactive
10,COc1cc2c(cc1OC)C(C)N(S(=O)(=O)c1cnc(Cl)c(Cl)c1)CC2 (stereo not drawn),inactive
11,COc1ccc(-c2cc(C(F)(F)F)nc(S(C)(=O)=O)n2)cc1OC,2.06 µM (active)
12,CO[C@H]1O[C@@H]2O[C@@]3(C)CC[C@@H]4[C@@H](C)CC[C@@H]([C@H]1C)[C@@]24OO3,0.631 µM (active)
13,Cn1cc(S(=O)(=O)Nc2ccc(Cl)cc2Cl)c(=O)n(C)c1=O,20.6 µM (active)
14,CCCCC(O)(CCCC)C(=O)NN(C(=O)CCl)c1ccccc1,14.6 µM (active)
15,Cc1cc2nc(-c3ccc(NC(=O)c4cc5ccccc5o4)cc3)oc2cc1C,inactive
16,CC(C)CCn1cnc2c1c(=O)n(CC(=O)NC(N)=O)c(=O)n2Cc1ccccc1,inactive
17,CC(=O)Nc1ccc(S(=O)(=O)NCCC(=O)N2CCN(c3ccccc3Cl)CC2)cc1,20.6 µM (active)
18,CCOc1ccccc1-n1c(SCC(=O)NCc2ccco2)nnc1-c1ccncc1,inactive
19,N#Cc1c(NCCO)ccc([N+](=O)[O-])c1NCCO,inactive
20,Brc1ccc(-c2csc(N/N=C/c3cccnc3)n2)cc1,inactive
21,CCC(=O)N(CCc1ccccc1)Cc1cc2cc(C)ccc2[nH]c1=O,inactive
22,Brc1ccccc1C1N=C(c2ccccc2)NO1 (stereo not drawn),inactive
23,Cc1ccc(/C=N/NC(=O)CNC(=O)COc2ccccc2)o1,inactive
24,O=C(NCCNc1ccccc1[N+](=O)[O-])c1ccccc1F,inactive
25,COc1ccc(-c2noc(CSc3nnc(-c4ccccc4)n3-c3ccc(F)cc3)n2)c(OC)c1,11.6 µM (active)
26,c1cnc(Nc2nc(-c3ccc4ccccc4c3)cs2)nc1,29.1 µM (active)

row,Compound,Potency
1,CCOc1cc(/C=C2/N=C(c3ccc(C(C)(C)C)cc3)OC2=O)cc(Cl)c1OS(C)(=O)=O,18.4 µM (active)
2,CC(=O)CC(CC(=O)NC1CCCCC1)c1ccccc1 (stereo not drawn),inactive
3,Cc1ccc(C(=O)NCCc2nnc(SCC(=O)Nc3cccc(C(=O)O)c3)n2C)cc1,inactive
4,CCOc1ccc(NC(=O)c2cn(C3CCCCC3)c(=O)c3c2c2ccccc2n3C)cc1,inactive
5,COc1cc2c(cc1OC)CN(C(C)C(=O)Nc1cccc(S(=O)(=O)N3CCOCC3)c1)CC2 (stereo not drawn),inactive
6,O=C(CSc1nnc(-c2ccc([N+](=O)[O-])cc2)o1)Nc1ccccn1,inactive
7,COc1ccc(C(=O)NCc2cn3ccccc3n2)cc1,inactive
8,Cc1ccc(CNC(=O)Cn2cnc3c(NCc4ccccc4)ncnc32)o1,18.4 µM (active)
9,CSc1nnc(CNC(=O)c2ccccc2)n1-c1ccc(F)cc1,inactive
10,CCOC(=O)Nc1ccc(S(=O)(=O)N(C)C(C)C)cc1,inactive
11,Cc1ccc(Cn2c(C)nc3c(c2=O)c2nc4ccccc4nc2n3Cc2ccco2)cc1,25.9 µM (active)
12,Cc1onc(-c2c(F)cccc2Cl)c1C(=O)N(C)CC(=O)Nc1cccc(F)c1,inactive
13,C/C(=N\NC(=O)CNc1cccc2ccccc12)c1ccc(Br)s1,11.6 µM (active)
14,Cc1[nH]c2ccccc2c1C(=O)CSCC(=O)O,inactive
15,Nc1ccccc1Sc1cc(Cl)nnc1Cl,inactive
16,CC(C)NC(=O)C(c1ccc(F)cc1)N(C(=O)CCC(=O)Nc1ccccn1)c1ccccc1F (stereo not drawn),inactive
17,COC(=O)c1ccc(COc2ccc(C#N)cc2)o1,inactive
18,CC(C)NC(=O)N1CCC2(CC1)CCN(C(=O)c1cccn1C)CC2,inactive
19,O=c1c(-c2ccc(Cl)cc2)[n+]([O-])c2ccccc2n1OCc1nc2ccccc2[nH]1,inactive
20,CN(N)c1nc(N2CCCC2)nc(N2CCCC2)n1,inactive
21,CCOC(=O)c1c(-c2ccccc2)oc2cc(Br)c(O)cc12,inactive
22,CC(=O)Cn1cnc2c(cnn2-c2ccccc2)c1=O,inactive
23,C[C@H]1CN([C@@H](C)CO)S(=O)(=O)c2ccc(-c3cccc(F)c3)cc2O[C@@H]1CN(C)C,inactive
24,Cc1ccc(S(=O)(=O)NCC(=O)N(CC(=O)NCC2CCCO2)c2cccc(F)c2)cc1 (stereo not drawn),inactive
25,COc1cc(/C=C/C(=O)OCC(=O)Nc2cccc(Oc3ccccc3)c2)ccc1O,inactive
26,CS(=O)(=O)N(CC(=O)Nc1ccc(F)cc1)C1CCCCC1,inactive

row,Compound,Potency
1,Cc1ccc(CNC(=O)Cn2cnc(S(=O)(=O)N3CCCCC3)c2)o1,inactive
2,O=[N+]([O-])c1cccc(/C=N/Nc2ncc(Br)cn2)c1,inactive
3,CC(C)(C)Nc1nc(-c2ccccn2)nc2ccccc12,4.61 µM (active)
4,Cc1cc(C(=O)NC2CC(C)(C)Cc3c2cnn3-c2ccccc2)n[nH]1 (stereo not drawn),inactive
5,CCOC(=O)C1CCCN(C(=O)c2ccc(CS(=O)(=O)c3ccc(Br)cc3)o2)C1 (stereo not drawn),inactive
6,CC(=O)Nc1ccc(S(=O)(=O)Nc2nc(-c3ccc(C(C)(C)C)cc3)cs2)cc1,inactive
7,COc1cccc(OC)c1C(=O)Nc1ccc2c(c1)n(C)c(=O)n2C,inactive
8,COc1cccc(-n2c(SCC(=O)NC3CCS(=O)(=O)C3)nc3ccccc3c2=O)c1 (stereo not drawn),inactive
9,CSc1ccc(NC(=O)Cn2nnnc2-c2ccccc2F)cc1,inactive
10,O=c1[nH]c(-c2ccccc2)c(-c2ccccc2)[nH]1,inactive
11,COc1ccc(OC)c(S(=O)(=O)n2c([N+](=O)[O-])cnc2C)c1,inactive
12,Brc1ccccc1/C=N/Nc1nc2ccccc2o1,inactive
13,NC(=O)Nc1ccc(C(=O)OCC(=O)NC2CCCc3ccccc32)cc1 (stereo not drawn),inactive
14,COc1ccc(CC(=O)N[C@@H]2c3cc(OC)c(OC)cc3C[C@H]2OCc2ccccc2)cc1,inactive
15,CCCCN(C(=O)COc1ccc(NC(C)=O)cc1)C1CCS(=O)(=O)C1 (stereo not drawn),inactive
16,O=C(NC1CCCC1)C1c2ccccc2OCC(=O)N1CC(F)(F)F (stereo not drawn),inactive
17,CC(c1ccccn1)N(CCN(C)C)C(=S)Nc1ccccc1F (stereo not drawn),inactive
18,O=C(O)C1=NN(c2c(F)c(F)cc(F)c2F)C(=O)CC1,inactive
19,CCN(CC)S(=O)(=O)c1ccc(OC(C)C)c(N)c1,inactive
20,CCOC(=O)C1CCCN(C(=O)c2cncc(Br)c2)C1 (stereo not drawn),inactive
21,CCOC(=O)c1ccc(COC(=O)CCc2nc(-c3ccccc3)c(-c3ccccc3)o2)cc1,inactive
22,O=C(NCCc1ccc(F)cc1)c1ccc2nccnc2c1,inactive
23,CCc1ccccc1N(C)C(=O)C1CCCN(c2ncnc3onc(-c4ccc(F)cc4)c23)C1 (stereo not drawn),13 µM (active)
24,CCCN(CCC)CCCNC(=O)CNC(=O)c1nn(-c2ccc(OC)cc2)c(=O)c2ccccc12,inactive
25,CC(CC(=O)N1CCN(S(=O)(=O)c2ccccc2)CC1)n1cncn1 (stereo not drawn),inactive

# — PubChem BioAssay AID686979 (National Center for Advancing Translational Sciences (NCATS), 2013)
